Assay results: PubChem BioAssay (Tox21)
Unmarked numbers belong to inactive results. Results filed as inconclusive are left out. Where a call stands in place of a potency, no number is given. Calls of active or inactive are those of the source. Unless noted, calls follow the shape of the dose curve; as a rule, active = well fitted curve in the direction sought with a large enough effect in the repeat runs; inconclusive = weak or mixed curves; inactive = no such curve, though single readings can be large; an effect the other way counts as inactive or inconclusive.

How the values were obtained:
[1] = qHTS assay to identify small molecule agonists of the estrogen receptor alpha (ER-alpha) signaling pathway in the presence of an antagonist - cell viability counter screen (AID 1259386); also: series mostly up to about 92 µM; nearly all actives have a fitted effect of over 30% in size
Method in brief: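 Compounds tested at 15 concentrations for 22 h at 37C alongside 10.0nM (final) ICI-182,780 antagonist, in VM7Luc4E2 cells grown in phenol red-free, charcoal-stripped medium. Viability read by CellTiter-Fluor fluorescence after 1 h reagent incubation.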

[2] = biological target: Progesterone receptor (Homo sapiens) (UniProt P06401); experiment: qHTS assay to identify small molecule agonists of the progesterone receptor (PR) signaling pathway (AID 1346784; calls by dose curve; also: nearly all actives have a fitted effect of over 30% in size)
Method in brief: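 Using charcoal-stripped serum (2%) to limit endogenous steroids, PR-UAS-bla HEK 293T cells received compounds for 16 hr at 37C after 6 hr plating; beta-lactamase FRET fluorescence was recorded following 2 hr substrate loading at room temperature.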

[3] = qHTS assay to identify small molecule antagonists of the progesterone receptor (PR) signaling pathway - cell viability counter screen (AID 1346798); also: nearly all actives have a fitted effect of over 50% in size; also: potency is read from the fitted curve at half-maximal effect
Method in brief: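 ATP content as viability readout: CellTiter-Glo luminescence, 30 min room temperature, in PR-UAS-bla HEK293T cells after 16 hr compound/R5020 treatment at 37C and 5% CO2.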

[4] = qHTS assay to identify small molecule agonists of the progesterone receptor (PR) signaling pathway - cell viability counter screen (AID 1346799; calls by dose curve; also: nearly all actives have a fitted effect of over 45% in size; also: potency is read from the fitted curve at half-maximal effect)
Method in brief: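 Cytotoxicity in PR-bla HEK293T cells: 16 h compound, 37C; CellTiter-Glo added post-FRET read; luminescence after 30 min RT.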

[5] = qHTS assay to identify small molecule antagonists of the TGF-beta/Smad signaling pathway - cell viability counter screen (AID 1346824); also: nearly all actives have a fitted effect of over 50% in size
Method in brief: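 Cytotoxicity counter-screen run in the same wells as the beta-lactamase Smad reporter read: CellTiter-Glo luminescence after 30 min at room temperature. HEK 293T SBE-bla cells had 5 hr compound exposure at 37 C with TGF-beta1 (0.25 ng/mL stock).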

[6] = qHTS assay to identify small molecule agonists of the TGF-beta/Smad signaling pathway - cell viability counter screen (AID 1346829); also: top concentration of the series differs between compounds; nearly all actives have a fitted effect of over 45% in size
Method in brief: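 HEK 293T SBE-bla line, 5 hr compound exposure at 37 C, multiplexed CellTiter-Glo viability read by luminescence.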

[7] = Human pregnane X receptor (PXR) small molecule agonists, qHTS cell viability counter screen (AID 1346977); also: nearly all actives have a fitted effect of over 50% in size
Method in brief: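 Readout is CellTiter-Fluor fluorescence from PXR-Luc HepG2 cells. Plated cells rested 5hr, then were treated with compounds for 24hr at 37C and 5% CO2, with reagent present during the last hour.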

[8] = Caspase-3/7 induction in HepG2 cells by small molecules, qHTS assay (AID 1346978); also: nearly all actives have a fitted effect of over 15% in size
Method in brief: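 Caspase-3/7 induction was measured by Caspase-Glo 3/7 luminescence (30 min, room temperature) after a 17 hr compound exposure of wild-type HepG2 cells seeded at 2,000 per well and pre-incubated 5 hr.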

[9] = Caspase-3/7 induction in CHO-K1 cells by small molecules, qHTS cell viability counter screen (AID 1346979); also: nearly all actives have a fitted effect of over 35% in size
Method in brief: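 To flag cytotoxic compounds, treated CHO-K1 wild-type cells were given CellTiter-Fluor at 16hr and read fluorescently after 1hr at 37C; the caspase-3/7 luminescence was measured in these same wells.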

[10] = Caspase-3/7 induction in CHO-K1 cells by small molecules, qHTS assay (AID 1346980); also: nearly all actives have a fitted effect of over 15% in size
Method in brief: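 Luminescent Caspase-Glo 3/7 read (30min, room temperature) quantified apoptosis induction. Cells were wild-type CHO-K1, treated with compound for 17hr at 37 C and 5% CO2.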

[11] = Caspase-3/7 induction in HepG2 cells by small molecules, qHTS cell viability counter screen (AID 1346981); also: series mostly up to about 92 µM; nearly all actives have a fitted effect of over 30% in size
Method in brief: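 CellTiter-Fluor fluorescence measured viability in the same wells used for Caspase-Glo 3/7. HepG2 (wild type) at 2,000 cells/well were pre-incubated 5 hr, dosed, and given reagent at 16 hr, with 1 hr further at 37C.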

[12] = biological target: Nuclear receptor subfamily 1 group I member 2 (Homo sapiens) (UniProt O75469); experiment: Human pregnane X receptor (PXR) small molecule agonists, qHTS assay (AID 1346982); also: nearly all actives have a fitted effect of over 35% in size; also: potency is read from the fitted curve at half-maximal effect
Method in brief: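 Agonist mode: luminescence from ONE-Glo after 24 h compound exposure at 37C in HepG2 cells carrying hPXR-responsive CYP3A4 luciferase, plated in charcoal-stripped serum medium 5 h beforehand.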

[13] = biological target: Progesterone receptor (Homo sapiens) (UniProt P06401); experiment: qHTS assay to identify small molecule antagonists of the progesterone receptor (PR) signaling pathway (AID 1346795; active = well fitted inhibition curve with a large enough effect in the signal ratio in the repeat runs, not every such curve was filed as active; the % refers to the signal ratio; also: potency is read from the fitted curve at half-maximal effect)
Method in brief: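 Inhibition of R5020-induced (1 nM final) beta-lactamase reporter signal in PR-UAS-bla HEK293T cells was scored by FRET fluorescence after overnight (16 hr) compound treatment.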

[14] = qHTS assay to identify small molecule agonists of the TGF-beta/Smad signaling pathway (AID 1346859; active = well fitted activation curve with a large enough effect in the signal ratio in the repeat runs, not every such curve was filed as active; the % refers to the signal ratio; also: series mostly up to about 77 µM)
Method in brief: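 Stable Smad binding element-beta-lactamase HEK 293T cells; 5 hr compound exposure at 37 C under 5% CO2; 2 hr room-temperature substrate step; fluorescence excited at 405 nm, collected at 460 nm and 530 nm.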

[15] = biological target: Thyrotropin-releasing hormone receptor (Homo sapiens) (UniProt P34981); experiment: qHTS assay to identify small molecule antagonists of the thyrotropin-releasing hormone receptor (TRHR) signaling pathway (AID 1346877; active = well fitted inhibition curve with a large enough effect in the repeat runs, not every such curve was filed as active; also: series mostly up to about 51 µM)
Method in brief: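 Antagonist mode: after a 5 min room-temperature compound exposure, cells were stimulated with 1 nM (final) TRH. Dye-loaded TRHR-HEK293 cells were used, and calcium-dependent fluorescence was followed for 3 min, with 15-point titrations run in triplicate.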

[16] = biological target: Thyrotropin-releasing hormone receptor (Homo sapiens) (UniProt P34981); experiment: qHTS assay to identify small molecule agonists of the thyrotropin-releasing hormone receptor (TRHR) signaling pathway (AID 1346891; calls by dose curve;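 also: HEK293 cells expressing TRHR with calcium dye readout; series mostly up to about 58 µM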)
Method in brief: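 In 1536-format, 1500 TRHR-Hek293 cells per well grew 18 h, took up calcium dye for 2 h at 37 °C, received compound, and were read kinetically; 15-point titrations, triplicates.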

[17] = biological target: Nuclear receptor subfamily 1 group I member 2 (Rattus norvegicus) (UniProt Q9R1A7); experiment: Rat pregnane X receptor (rPXR) activation by small molecules, qHTS assay (AID 1346983); settings: rPXR luciferase reporter cells, One-Glo luminescence, 24 h; max activation: active compounds read high; also: nearly all actives have a fitted effect of over 20% in size
Method in brief: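 Luminescent readout (One-Glo luciferase, 30 min room temperature) followed 24 hr compound treatment at 37 C of rPXR cells plated 2,000 per well and preincubated 5hr; qHTS format with compounds delivered in DMSO.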

[18] = biological target: Nuclear receptor subfamily 1 group I member 2 (Homo sapiens) (UniProt O75469); experiment: CYP3A4 induction through human pregnane X receptor (PXR) by small molecules, qHTS assay (AID 1346984); also: nearly all actives have a fitted effect of over 40% in size
Method in brief: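 Read-out is luminescence after One-Glo addition, following a 3 hr, 37C incubation with Luciferin-IPA CYP3A4 substrate (3uM final). Before that, compounds were on DPX-2 cells (HepG2 co-transfected with PXR element plus CYP3A4-promoter luciferase) for 24 hr at 37C.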

[19] = biological target: Nuclear receptor subfamily 1 group I member 2 (Homo sapiens) (UniProt O75469); experiment: Human pregnane X receptor (PXR) activation by small molecules, qHTS assay (AID 1346985); also: nearly all actives have a fitted effect of over 40% in size
Method in brief: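 DPX-2 cells (HepG2 co-transfected with a PXR response element and a CYP3A4-promoter luciferase construct) were seeded at 2,000 per well, rested 5 hr at 37C, then exposed to DMSO-dissolved compounds for 24 hr. Activation was read as luciferase luminescence.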

Nuclear receptor subfamily 1 group I member 2 (Homo sapiens), sequence (O75469 whole entry, looked up): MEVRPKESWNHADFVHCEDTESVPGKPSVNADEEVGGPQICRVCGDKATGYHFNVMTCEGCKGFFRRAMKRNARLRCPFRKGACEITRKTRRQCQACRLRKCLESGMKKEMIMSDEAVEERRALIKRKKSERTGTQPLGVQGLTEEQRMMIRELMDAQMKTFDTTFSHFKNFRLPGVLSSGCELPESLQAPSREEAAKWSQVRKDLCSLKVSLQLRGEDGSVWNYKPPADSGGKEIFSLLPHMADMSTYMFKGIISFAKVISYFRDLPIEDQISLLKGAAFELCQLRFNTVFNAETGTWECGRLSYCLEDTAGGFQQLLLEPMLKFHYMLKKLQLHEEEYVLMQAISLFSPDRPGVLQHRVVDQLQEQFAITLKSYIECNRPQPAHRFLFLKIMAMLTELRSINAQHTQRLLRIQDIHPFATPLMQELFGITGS
Thyrotropin-releasing hormone receptor (Homo sapiens), sequence (P34981 whole entry, looked up): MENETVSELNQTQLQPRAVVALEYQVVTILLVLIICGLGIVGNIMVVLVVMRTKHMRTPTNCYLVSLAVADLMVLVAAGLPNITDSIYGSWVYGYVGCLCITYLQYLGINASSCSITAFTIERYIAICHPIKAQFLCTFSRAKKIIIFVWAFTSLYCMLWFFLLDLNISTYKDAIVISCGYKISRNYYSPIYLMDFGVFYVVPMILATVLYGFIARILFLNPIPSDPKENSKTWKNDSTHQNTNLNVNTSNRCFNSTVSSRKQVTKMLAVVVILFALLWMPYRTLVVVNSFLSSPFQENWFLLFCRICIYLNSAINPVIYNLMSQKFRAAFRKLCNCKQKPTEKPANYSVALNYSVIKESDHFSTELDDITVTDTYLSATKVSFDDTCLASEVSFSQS
Progesterone receptor (Homo sapiens), sequence (P06401 whole entry, looked up): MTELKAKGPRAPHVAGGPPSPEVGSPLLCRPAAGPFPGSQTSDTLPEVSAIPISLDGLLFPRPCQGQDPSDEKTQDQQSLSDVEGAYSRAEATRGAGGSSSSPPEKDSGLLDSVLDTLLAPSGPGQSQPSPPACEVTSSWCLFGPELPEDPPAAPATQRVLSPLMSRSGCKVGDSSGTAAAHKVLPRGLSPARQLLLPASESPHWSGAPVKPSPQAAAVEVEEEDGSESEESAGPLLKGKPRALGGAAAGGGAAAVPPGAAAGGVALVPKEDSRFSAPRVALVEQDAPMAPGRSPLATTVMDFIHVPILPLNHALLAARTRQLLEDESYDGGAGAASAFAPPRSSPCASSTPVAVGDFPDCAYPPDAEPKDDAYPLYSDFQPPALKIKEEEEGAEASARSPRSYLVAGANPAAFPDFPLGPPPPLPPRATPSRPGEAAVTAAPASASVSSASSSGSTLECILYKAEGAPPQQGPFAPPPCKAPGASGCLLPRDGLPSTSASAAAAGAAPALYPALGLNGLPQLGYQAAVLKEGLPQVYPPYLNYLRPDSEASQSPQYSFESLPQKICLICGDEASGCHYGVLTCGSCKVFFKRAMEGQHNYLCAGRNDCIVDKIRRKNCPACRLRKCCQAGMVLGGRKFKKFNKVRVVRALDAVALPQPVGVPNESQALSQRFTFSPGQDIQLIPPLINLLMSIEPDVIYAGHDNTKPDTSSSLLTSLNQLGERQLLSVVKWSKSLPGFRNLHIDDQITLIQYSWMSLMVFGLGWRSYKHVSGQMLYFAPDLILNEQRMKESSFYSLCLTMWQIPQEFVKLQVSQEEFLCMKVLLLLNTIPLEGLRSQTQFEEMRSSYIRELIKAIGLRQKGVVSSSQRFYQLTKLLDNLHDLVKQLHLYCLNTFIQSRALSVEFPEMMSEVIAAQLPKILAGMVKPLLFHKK
Nuclear receptor subfamily 1 group I member 2 (Rattus norvegicus), sequence (Q9R1A7 whole entry, looked up): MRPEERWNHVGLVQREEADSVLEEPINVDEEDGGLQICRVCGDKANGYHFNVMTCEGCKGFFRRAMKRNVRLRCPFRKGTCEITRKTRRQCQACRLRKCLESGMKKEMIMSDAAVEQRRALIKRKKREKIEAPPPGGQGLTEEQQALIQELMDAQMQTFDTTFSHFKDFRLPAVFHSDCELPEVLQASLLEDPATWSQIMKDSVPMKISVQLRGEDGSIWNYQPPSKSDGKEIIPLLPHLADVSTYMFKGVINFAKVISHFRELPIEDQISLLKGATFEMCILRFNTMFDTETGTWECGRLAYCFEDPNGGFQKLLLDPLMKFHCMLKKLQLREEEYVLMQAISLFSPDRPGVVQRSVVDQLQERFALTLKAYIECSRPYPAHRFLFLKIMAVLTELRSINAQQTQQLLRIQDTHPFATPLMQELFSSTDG

Row | SMILES | outcome [1] | Potency [2] | Potency [3] | Potency [4] | outcome [5] | outcome [6] | Potency [7] | outcome [8] | Potency [9] | outcome [10] | outcome [11] | Potency [12] | Potency [13] | outcome [14] | outcome [15] | outcome [16] | max activation [17] | Potency [18] | Potency [19]
1 | Cc1nc(-c2ccc(OCC(C)C)c(C#N)c2)sc1C(=O)O | inactive | inactive | inactive | inactive | inactive | inactive | inactive | inactive | inactive | inactive | inactive | 0.106 µM (active) | – | – | – | – | – | – | –
2 | COc1cc(C)cc(O)c1 | inactive | inactive | inactive | inactive | inactive | inactive | inactive | inactive | inactive | inactive | inactive | inactive | inactive | inactive | – | – | – | – | –
3 | C=C(C)[C@H]1CC=C(C)CC1 | inactive | inactive | inactive | inactive | inactive | inactive | inactive | inactive | inactive | inactive | inactive | 61.1 µM (active) | inactive | inactive | – | – | – | – | –
4 | C=C(C)C(=O)NCCC[N+](C)(C)C | inactive | inactive | – | inactive | inactive | inactive | inactive | inactive | inactive | inactive | – | inactive | inactive | inactive | – | – | – | – | –
5 | CC(C)(O)c1ccccc1 | inactive | – | 52.2 µM (active) | 58.6 µM (active) | inactive | inactive | inactive | inactive | inactive | inactive | inactive | inactive | inactive | inactive | inactive | inactive | – | – | –
6 | CC(CCO)CCCC(C)(C)O (stereo not given) | inactive | inactive | inactive | inactive | inactive | inactive | inactive | inactive | – | inactive | inactive | inactive | inactive | inactive | – | inactive | – | – | –
7 | CSc1nc(NC2CC2)nc(NC(C)(C)C)n1 | inactive | inactive | inactive | inactive | inactive | inactive | inactive | inactive | inactive | inactive | – | 21.7 µM (active) | 61.1 µM (active) | inactive | – | – | – | – | –
8 | O=C(O)Cc1cc(I)c(Oc2cc(I)c(O)c(I)c2)c(I)c1 | inactive | – | inactive | – | inactive | inactive | inactive | inactive | – | inactive | – | 37.8 µM (active) | 18.9 µM (active) | inactive | – | inactive | – | – | –
9 | CCCOc1ccccc1-c1nc2n[nH]nc2c(=O)[nH]1 | inactive | inactive | inactive | inactive | inactive | inactive | inactive | inactive | inactive | inactive | inactive | inactive | inactive | – | inactive | inactive | – | – | –
10 | Cc1c(C)n(CCN(C)C)c2ccc(C(=O)OCCN(C)C)cc12 | inactive | – | – | – | inactive | inactive | – | inactive | – | inactive | – | inactive | – | inactive | inactive | inactive | 6.74% | inactive | –
11 | c1ccc(SCCSc2ccccc2)cc1 | inactive | inactive | inactive | inactive | inactive | inactive | inactive | inactive | inactive | inactive | – | 7.63 µM (active) | – | inactive | inactive | inactive | – | – | –
12 | CCC(=O)/C=C/c1ccc(OC)cc1 | inactive | inactive | inactive | – | inactive | inactive | inactive | inactive | inactive | inactive | inactive | – | – | inactive | inactive | inactive | – | – | –
13 | CC1=CC(C)C(C=O)C(C)C1 (stereo not given) | inactive | inactive | – | inactive | inactive | inactive | inactive | inactive | inactive | inactive | – | inactive | – | inactive | – | – | – | – | –
14 | CC(O)CN(CCCN(C)C)CCCN(C)C (stereo not given) | inactive | inactive | inactive | inactive | – | inactive | inactive | inactive | – | inactive | inactive | inactive | inactive | inactive | inactive | inactive | – | – | –
15 | COCc1ccc(COC)cc1 | inactive | inactive | inactive | inactive | – | inactive | inactive | inactive | inactive | inactive | inactive | inactive | – | inactive | – | inactive | – | – | –
16 | Cc1cc(C)c(NC(=O)CN(CC(=O)O)CC(=O)O)c(C)c1Br | inactive | inactive | inactive | inactive | inactive | inactive | inactive | inactive | inactive | inactive | inactive | inactive | inactive | inactive | – | – | -1.5% | inactive | inactive
17 | C1=C\CC/C=C\CC/C=C\CC/1 | inactive | inactive | inactive | inactive | inactive | inactive | inactive | inactive | inactive | inactive | – | inactive | inactive | inactive | – | – | – | – | –
18 | CCCCN(CCO)CCO | inactive | – | inactive | – | inactive | inactive | inactive | inactive | inactive | inactive | inactive | inactive | inactive | inactive | inactive | inactive | – | – | –
